From PubChem BioAssay (Tox21)
“And” between values parts separate entries of the source, which are not always exact repeats. Equal values may be shown once. Records with an inconclusive call do not appear. The source made the active and inactive calls. Unless noted, calls follow the shape of the dose curve; as a rule, active = well fitted curve in the direction sought with a large enough effect in the repeat runs; inconclusive = weak or mixed curves; inactive = no such curve, though single readings can be large; an effect the other way counts as inactive or inconclusive.

Assays:
[1] = qHTS assay to test for compound auto fluorescence at 590 nm (red) in HepG2 cell free culture (AID 720684)
In short: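 Plate contents were MEM with 10% FBS plus test compound or DMSO, no cells. Fluorescence was recorded with 540 nm excitation and 590 nm emission.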

[2] = qHTS assay for identifying genotoxic compounds that show differential cytotoxicity against isogenic chicken DT40 cell lines with known DNA damage response pathways - wild type cell line (AID 743012); also: nearly all actives have a fitted effect of over 60% in size
In short: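 Cells (DT40 wild type, 300/well) are treated with DMSO-dissolved compounds after a ~0.5 h pre-incubation and kept 40 h at 37 C/5% CO2. Viability is then measured by CellTiter-Glo luminescence following 30 min at room temperature.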

[3] = biological target: Glucocorticoid receptor (Homo sapiens) (UniProt P04150); test: qHTS assay to identify small molecule agonists of the glucocorticoid receptor (GR) signaling pathway (AID 720691; active = well fitted activation curve with a large enough effect in the signal ratio in the repeat runs, not every such curve was filed as active; the % refers to the signal ratio)
Chain of Glucocorticoid receptor (Homo sapiens) (P04150 whole entry, looked up): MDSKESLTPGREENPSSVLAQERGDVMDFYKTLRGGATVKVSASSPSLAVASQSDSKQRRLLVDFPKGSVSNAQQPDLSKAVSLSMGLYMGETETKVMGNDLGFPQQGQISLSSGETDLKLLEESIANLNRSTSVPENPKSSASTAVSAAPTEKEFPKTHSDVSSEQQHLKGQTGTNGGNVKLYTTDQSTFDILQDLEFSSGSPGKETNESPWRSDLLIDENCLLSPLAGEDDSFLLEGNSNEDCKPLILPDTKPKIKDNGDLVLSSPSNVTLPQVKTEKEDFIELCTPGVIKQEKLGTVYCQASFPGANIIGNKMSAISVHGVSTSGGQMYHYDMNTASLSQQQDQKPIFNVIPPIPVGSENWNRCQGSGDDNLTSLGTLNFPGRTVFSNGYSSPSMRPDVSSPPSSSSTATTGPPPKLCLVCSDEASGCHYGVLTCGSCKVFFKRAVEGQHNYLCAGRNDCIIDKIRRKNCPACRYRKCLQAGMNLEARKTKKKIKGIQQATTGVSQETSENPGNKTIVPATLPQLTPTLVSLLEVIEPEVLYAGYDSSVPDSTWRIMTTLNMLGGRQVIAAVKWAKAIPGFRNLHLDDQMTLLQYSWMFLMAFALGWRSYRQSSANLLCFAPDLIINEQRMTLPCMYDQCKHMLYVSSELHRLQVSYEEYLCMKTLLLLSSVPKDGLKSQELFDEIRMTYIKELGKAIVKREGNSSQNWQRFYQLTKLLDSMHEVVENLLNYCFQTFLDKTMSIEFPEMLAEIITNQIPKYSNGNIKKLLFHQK
In short: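 Agonist mode in a HeLa line carrying a GRE-controlled beta-lactamase reporter. Compounds act for 18 h at 37 C before a 2 h room-temperature FRET substrate step and fluorescence reading.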

[4] = biological target: Glucocorticoid receptor (Homo sapiens) (UniProt P04150); test: qHTS assay to identify small molecule antagonists of the glucocorticoid receptor (GR) signaling pathway (AID 720692; active = well fitted inhibition curve with a large enough effect in the signal ratio in the repeat runs, not every such curve was filed as active; the % refers to the signal ratio)
In short: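 Cells plated, rested 4 h at 37 C/5% CO2; compounds in DMSO pin-transferred; dexamethasone added to 5 nM final; 18 h at 37 C; B/G FRET substrate added, 2 h room temperature; fluorescence measured.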

[5] = biological target: Androgen receptor (Homo sapiens) (UniProt P10275); test: qHTS assay to identify small molecule antagonists of the androgen receptor (AR) signaling pathway (AID 743035; active = well fitted inhibition curve with a large enough effect in the signal ratio in the repeat runs, not every such curve was filed as active; the % refers to the signal ratio)
Chain of Androgen receptor (Homo sapiens) (P10275 whole entry, looked up): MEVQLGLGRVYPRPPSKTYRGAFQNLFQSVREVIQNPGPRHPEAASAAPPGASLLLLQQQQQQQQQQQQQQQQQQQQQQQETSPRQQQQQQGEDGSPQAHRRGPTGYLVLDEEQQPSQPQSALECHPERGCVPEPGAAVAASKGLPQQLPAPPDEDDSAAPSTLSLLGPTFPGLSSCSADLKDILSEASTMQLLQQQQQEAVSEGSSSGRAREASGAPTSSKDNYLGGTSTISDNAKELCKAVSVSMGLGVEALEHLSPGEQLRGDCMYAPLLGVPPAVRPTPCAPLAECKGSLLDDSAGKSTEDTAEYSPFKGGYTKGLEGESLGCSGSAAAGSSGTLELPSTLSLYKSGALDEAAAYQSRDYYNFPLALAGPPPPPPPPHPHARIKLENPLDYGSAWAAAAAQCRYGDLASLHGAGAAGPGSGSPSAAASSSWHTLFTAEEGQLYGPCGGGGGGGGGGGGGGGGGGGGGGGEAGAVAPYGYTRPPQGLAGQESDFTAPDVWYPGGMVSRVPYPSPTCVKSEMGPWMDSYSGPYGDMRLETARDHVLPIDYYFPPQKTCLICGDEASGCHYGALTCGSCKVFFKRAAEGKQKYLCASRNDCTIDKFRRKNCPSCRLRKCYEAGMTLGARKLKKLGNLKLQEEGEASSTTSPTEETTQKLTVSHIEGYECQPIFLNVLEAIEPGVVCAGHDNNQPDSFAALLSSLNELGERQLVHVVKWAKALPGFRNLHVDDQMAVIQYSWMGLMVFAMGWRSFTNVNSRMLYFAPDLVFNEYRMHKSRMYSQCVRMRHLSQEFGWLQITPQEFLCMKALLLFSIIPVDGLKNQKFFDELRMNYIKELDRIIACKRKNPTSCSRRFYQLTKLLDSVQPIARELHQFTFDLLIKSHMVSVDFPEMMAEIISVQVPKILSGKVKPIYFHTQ
In short: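 Antagonism is scored as loss of R1881-driven beta-lactamase reporter expression in HEK293 cells carrying the reporter under a UAS element, after 16 h co-treatment at 37C and a 2 h room-temperature FRET substrate read.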

[6] = biological target: Androgen receptor (Homo sapiens) (UniProt P10275); test: qHTS assay to identify small molecule agonists of the androgen receptor (AR) signaling pathway (AID 743036; active = well fitted activation curve with a large enough effect in the signal ratio in the repeat runs, with a control signal flat, not every such curve was filed as active; the % refers to the signal ratio)
In short: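 Reporter line: GeneBLAzer AR-UAS-bla-GripTite (HEK293). Steps: plate cells, 4 h rest, add compounds, 16 h at 37C, add LiveBLAzer B/G substrate, 2 h at RT, read fluorescence.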

[7] = biological target: Androgen receptor (Homo sapiens) (UniProt P10275); test: qHTS assay to identify small molecule agonists of the androgen receptor (AR) signaling pathway using the MDA cell line (AID 743040; also: nearly all actives have a fitted effect of over 20% in size)
In short: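 After a 5 h incubation at 37C and 0% CO2, MDA-kb2 reporter cells were dosed with compounds in DMSO and kept 16 h under the same conditions. Luciferase activity was then read as luminescence with ONE-Glo.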

[8] = biological target: Androgen receptor (Homo sapiens) (UniProt P10275); test: qHTS assay to identify small molecule antagonists of the androgen receptor (AR) signaling pathway using the MDA cell line (AID 743042; also: nearly all actives have a fitted effect of over 55% in size)
In short: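 Antagonist mode: compounds plus R1881 agonist added to MDA-kb2 AR-luc cells, incubated 16 h at 37C. Luciferase reporter luminescence quantified, with multiplexed CellTiter-Fluor readout for cell viability.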

[9] = qHTS assay to identify small molecule antagonists of the thyroid receptor (TR) signaling pathway (AID 743065); also: nearly all actives have a fitted effect of over 55% in size
In short: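 Antagonism measured as loss of luciferase signal in GH3 cells stably carrying a TRE-luciferase reporter, co-treated with compound and T3 (1 nM final) for 23.5 h at 37 C. Viability was read in the same well by CellTiter-Fluor.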

[10] = biological target: Nuclear receptor subfamily 1 group I member 2 (Homo sapiens) (UniProt O75469); test: CYP3A4 induction through human pregnane X receptor (PXR) by small molecules, qHTS assay (AID 1346984); also: nearly all actives have a fitted effect of over 40% in size
In short: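 Steps: seed DPX-2 cells, 5 hr at 37C; pin-transfer compounds; 24 hr at 37C; add Luciferin-IPA (3uM final), 3 hr at 37C; add One-Glo, 30 min RT; read luminescence.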

[11] = biological target: Nuclear receptor subfamily 1 group I member 2 (Homo sapiens) (UniProt O75469); test: Human pregnane X receptor (PXR) activation by small molecules, qHTS assay (AID 1346985); also: nearly all actives have a fitted effect of over 40% in size
In short: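 DPX-2 cells (HepG2 co-transfected with a PXR response element and a CYP3A4-promoter luciferase construct) were seeded at 2,000 per well, rested 5 hr at 37C, then exposed to DMSO-dissolved compounds for 24 hr. Activation was read as luciferase luminescence.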

[12] = qHTS assay to identify small molecule antagonists of the estrogen related receptor (ERR) signaling pathway from Tox21 library - cell viability counter screen (AID 1224834); also: nearly all actives have a fitted effect of over 30% in size
In short: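 Cytotoxicity of test substances is gauged in the same ERR cells used for the antagonist screen, after 17.5 h of compound treatment at 37 C, by CellTiter-Fluor fluorescence measured after 30 min.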

[13] = qHTS assay to identify small molecule antagonists of the estrogen related receptor signaling pathway with the pleiotropic PPARgamma coactivator (PGC) from Tox21 10K library - cell viability counter screen (AID 1224840; active = well fitted cell-killing curve with a large enough effect in the repeat runs, not every such curve was filed as active; also: nearly all actives have a fitted effect of over 40% in size)
In short: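 Step one, plate 2,000 PGC/ERR cells per well; step two, incubate 6 h at 37 C/5% CO2; step three, pin-transfer compounds; step four, incubate 17.5 h; step five, add CellTiter-Fluor and read fluorescence after 30 min.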

[14] = qHTS assay to identify small molecule antagonists of the estrogen related receptor signaling pathway with the pleiotropic PPARgamma coactivator (PGC) from Tox21 10K library (AID 1224841; call rule not given here; also: actives are mostly falling curves and most rising ones were filed inactive; nearly all actives have a fitted effect of over 50% in size)
In short: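 Antagonism in this quantitative HTS is taken from loss of luciferase signal in PGC/ERR cells. Cells (2,000/well) are treated with compounds in DMSO after a 6 h settling period and read by One-Glo luminescence after 18 h.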

[15] = qHTS assay to identify small molecule agonists of the estrogen related receptor signaling pathway with the pleiotropic PPARgamma coactivator (PGC) from Tox21 10K library (AID 1224842); also: nearly all actives have a fitted effect of over 15% in size
In short: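 Luminescence from One-Glo (30 min, room temperature) measured after PGC/ERR cells had 18 h at 37 C with pinned compound (23 nL in DMSO). Cells had been seeded at 2,000 per well and pre-incubated 6 h.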

[16] = qHTS assay to identify small molecule agonists of the estrogen related receptor (ERR) signaling pathway from Tox21 library (AID 1224849; calls by dose curve; also: nearly all actives have a fitted effect of over 15% in size); details: ERR reporter cell line, ONE-Glo luciferase, 18 h
In short: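 Agonist signal is luciferase luminescence from an ERR reporter cell line treated 18 h at 37 C with DMSO-dissolved compounds, read 30 min after ONE-Glo addition at room temperature.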

[17] = biological target: Acetylcholinesterase (Homo sapiens) (UniProt P22303); test: Acetylcholinesterase (AChE) small molecule antagonists: colormetric cell-based qHTS assay (AID 1347395; calls by dose curve; also: nearly all actives have a fitted effect of over 30% in size)
Chain of Acetylcholinesterase (Homo sapiens) (P22303 whole entry, looked up): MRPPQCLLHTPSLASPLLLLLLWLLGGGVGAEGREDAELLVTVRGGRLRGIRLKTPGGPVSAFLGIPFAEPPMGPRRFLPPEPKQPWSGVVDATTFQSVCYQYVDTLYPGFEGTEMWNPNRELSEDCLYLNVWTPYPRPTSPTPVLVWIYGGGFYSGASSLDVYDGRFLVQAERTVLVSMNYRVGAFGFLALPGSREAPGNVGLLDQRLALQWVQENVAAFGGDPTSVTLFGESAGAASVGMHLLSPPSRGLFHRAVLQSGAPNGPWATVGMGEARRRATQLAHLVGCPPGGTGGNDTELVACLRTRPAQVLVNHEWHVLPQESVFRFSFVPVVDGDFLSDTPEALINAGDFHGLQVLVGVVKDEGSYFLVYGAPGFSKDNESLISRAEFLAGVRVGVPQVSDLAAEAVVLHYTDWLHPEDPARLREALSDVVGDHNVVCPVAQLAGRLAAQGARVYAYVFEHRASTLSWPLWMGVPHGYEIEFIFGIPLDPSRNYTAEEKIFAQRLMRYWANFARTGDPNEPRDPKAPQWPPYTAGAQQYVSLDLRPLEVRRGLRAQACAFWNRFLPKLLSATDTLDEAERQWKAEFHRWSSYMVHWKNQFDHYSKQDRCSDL
In short: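 Endogenous AChE of human neuroblastoma SH-SY5Y cells was measured with an Ellman-type DTNB/acetylthiocholine mix. Compound pretreatment lasted 30 min at 37 C; substrate reaction ran 90 min at 37 C.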

[18] = biological target: Acetylcholinesterase (Homo sapiens) (UniProt P22303); test: Acetylcholinesterase (AChE) small molecule antagonists: enzyme-based qHTS assay (AID 1347397; calls by dose curve; also: nearly all actives have a fitted effect of over 55% in size); details: Potency: AChE enzyme activity inhibition; outcome: AChE enzyme activity inhibition
In short: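 Absorbance-based detection of thiocholine with DTNB served as the read-out. Recombinant human AChE was exposed to compound for 30 min at RT before a 10 min RT incubation with acetylthiocholine.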

[19] = biological target: Acetylcholinesterase (Homo sapiens) (UniProt P22303); test: Acetylcholinesterase (AChE) small molecule antagonists: fluorescence cell-based qHTS assay (AID 1347398; calls by dose curve; also: nearly all actives have a fitted effect of over 50% in size); details: Potency: AChE activity; outcome: AChE activity
In short: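 Fluorimetric cell-based assay: intact SH-SY5Y cells, 30 min compound preincubation at 37 C, acetylthiocholine substrate with thiol probe Thiolite Green, 40 min RT development, fluorescence 490/520 nm.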

[20] = qHTS assay to identify small molecule antagonists of the estrogen related receptor (ERR) signaling pathway - cell viability counter screen (AID 1224818);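 also: viability measured after 17.5 h of compound exposure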
In short: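 Cells carrying the ERR pathway reporter were seeded and incubated for 6 hours before compound addition. After a 17.5-hour exposure at 37 C, live-cell protease activity was measured by CellTiter-Fluor fluorescence following 30 minutes of incubation.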

[21] = qHTS assay to identify small molecule agonists of the estrogen related receptor (ERR) signaling pathway (AID 1224820)
In short: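 Quantitative HTS of the LOPAC library used NTP ERR reporter cells treated 18 h at 37 C. Signal is luminescence after One-Glo addition and a 30 min room-temperature incubation.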

[22] = system: estrogen-related receptor alpha (ERRalpha) with PGC-1alpha coactivator, human; test: qHTS assay to identify small molecule antagonists of the estrogen related receptor signaling pathway with the pleiotropic PPARgamma coactivator (PGC) (AID 1224821; calls by dose curve;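 also: lower luminescence signal means antagonism of PGC/ERR signalling; nearly all actives have a fitted effect of over 50% in size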)
In short: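 Quantitative HTS for antagonism: PGC/ERR cells received compounds after 6 h attachment and were incubated 18 h at 37 C, with luminescence (One-Glo) as the endpoint.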

[23] = qHTS assay to identify small molecule antagonists of the estrogen related receptor signaling pathway with the pleiotropic PPARgamma coactivator (PGC) cell viability counter screen (AID 1224822;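 also: viability read after 17.5 h compound exposure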)
In short: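 Seed PGC/ERR cells (2,000/well); incubate 6 h at 37 C/5% CO2; pin-transfer compounds in DMSO; incubate 17.5 h at 37 C; add CellTiter-Fluor; after 30 min read fluorescence.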

[24] = qHTS assay to identify small molecule agonists of the estrogen related receptor signaling pathway with the pleiotropic PPARgamma coactivator (PGC) (AID 1224823)
In short: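 Cell-based luciferase assay in the NTP-supplied PGC/ERR line, 2,000 cells/well; 18 h compound exposure at 37 C, luminescence after One-Glo.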

[25] = qHTS assay to identify small molecule antagonists of the estrogen related receptor (ERR) signaling pathway (AID 1224819;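 also: luminescence from an ERR-driven luciferase reporter measured with One-Glo reagent; nearly all actives have a fitted effect of over 50% in size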)
In short: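 Compounds dissolved in DMSO were pin-transferred onto ERR cells that had been plated 6 h earlier, and cells were then incubated 18 h at 37 C; signal was luciferase luminescence via One-Glo.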

[26] = biological target: Acetylcholinesterase (Homo sapiens) (UniProt P22303); test: Acetylcholinesterase (AChE) small molecule antagonists: enzyme-based qHTS assay with human liver microsomes (AID 1347399; calls by dose curve; also: nearly all actives have a fitted effect of over 60% in size); details: Potency: qHTS inhibition; outcome: qHTS inhibition
In short: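 Recombinant human AChE (50 mU/mL in the enzyme mix) and human liver microsomes (0.25 mg/mL final) were preincubated with compound and NADPH (0.25 mg/mL final) for 30 min at 37 C. Acetylthiocholine/DTNB was then added; thiocholine was read colorimetrically after 10 min at room temperature.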
% is scaled to controls: 0 for no effect and ±100 for the full control effect.

c1ccc(C2(c3ccccc3)CC2C2=NCCN2)cc1 (stereo not given)
inactive: outcome [1] | Potency [2]

CCCCCN(C)CCC(O)(P(=O)(O)O)P(=O)(O)O
inactive: Potency [3] | Potency [4] | Potency [2] | Potency [5] | Potency [6] | Potency [7] | Potency [8] | Potency [9] | Potency [10] | Potency [11]

CCn1cc(C(=O)O)c(=O)c2ccc(C)nc21
inactive: Potency [12] | Potency [13] | Potency [14] | Potency [15] | activity change, positive = activation ([16]; at 42.5 µM (top of the series)) 4.67% | activity change, positive = activation ([16]; at 92.4 µM (top of the series)) 4.5% and 0.305% | Potency [17] | Potency [18] | Potency [19]

C[C@]12N[C@H](Cc3ccccc31)c1ccccc12
inactive: Potency [10] | Potency [11]

NC(=O)c1ccc(OCC(O)CN2CC=C(c3ccc(F)cc3)CC2)cc1 (stereo not given)
inactive: Potency [20] | Potency [21] | Potency [22] | Potency [23] | Potency [24]

CCCn1c(=O)c2[nH]c(C3CCCC3)nc2n(CCCOC(=O)c2ccc(S(=O)(=O)F)cc2)c1=O
inactive: Potency [20] | Potency [21] | Potency [22] | Potency [23]

CC(N)C(=O)OC(C)(C)Cc1ccc(Cl)cc1 (stereo not given)
inactive: Potency [20] | Potency [25] | Potency [21] | Potency [22] | Potency [23] | Potency [12] | Potency [13] | Potency [14] | Potency [15] | activity change, positive = activation ([16]; at 92.4 µM (top of the series) unless noted) 8.82% [at 42.5 µM] | Potency [17] | Potency [18] | Potency [19] | Potency [26]

CC(N)Cc1c[nH]c2ccc(O)cc12 (stereo not given)
inactive: Potency [20] | Potency [25] | Potency [21] | Potency [23]
